# Screening results (PubChem)
# In the library only some 1.4% were active in any assay of this set; here they are far more common.
# Integrin act MD: activators of alpha7 integrin expression for muscular dystrophy | alpha7betagal myoblasts, beta-gal FDG fluorescence, 48 h | Potency, µM (highest dose often 38.3 µM), usual class: activators | actives 0.064% (n = 350,000) | AID 624291; note: nearly all actives have a fitted effect of over 60% in size
#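 alpha7betagal+/- myoblasts (passage 13, 250/well) treated 48 h at 37C with compounds at 1:260 dilution of DMSO stock. Lysed, then beta-galactosidase activity read as FDG fluorescence (ex 480/em 540) after 30 min, with pre-read for autofluorescence.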
# Nrf2 ARE act: activates Nrf2 signaling; AREc32 ARE-luciferase reporter (MCF7-derived line), luminescence, 24 h; Potency, µM (top dose mostly 46.1 µM), most hits filed as activators; actives 0.31% (n = 410,000); note: nearly all actives have a fitted effect of over 65% in size
#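 Luminescent ARE reporter assay in AREc32_Fluc cells: overnight plating at 37 deg C, 24 hr compound incubation, Steady-Glo added, 30 min RT before reading.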
# N370S GC mod: N370S glucocerebrosidase modulation, Gaucher chaperone candidate; P04062; N370S GC spleen homogenate, 4MU-glucoside fluorescence; Potency, µM (top dose mostly 59.4 µM), hits mostly inhibitors; actives 0.092% (n = 330,000)
# BRCA1 expr up: BRCA1 expression activation | MCF7-BRCA1-FFLuc reporter, luminescence, 48 h; response scale: scaled: vehicle 0%, 10 µM genistein 100% | Potency, µM (titrated, usually from 46.1 µM), hits mostly activators | actives 1.1% (n = 380,000); note: nearly all actives have a fitted effect of over 80% in size
#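 Luminescence from a BRCA1-driven firefly luciferase in MCF7 cells was read after 48 h compound exposure at 37 C. Data normalized against DMSO and a 10microM genistein activation control, then curve-fitted across the titration.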
# Chronic BCR inh: blocks chronic active B-cell receptor signaling; ABC-DLBCL IkBa-CBG/CBR reporter, luminescence ratio, 4 h; actives 0.05% (n = 340,000); Potency, µM (series often up to 46.1 µM), most hits filed as inhibitors; active = well fitted inhibition curve with a large enough effect in the signal ratio, with a control signal flat, not every such curve was filed as active; inconclusive = small, poorly fitted or top-dose-only effect, or effect the other way, or a change in a side signal; the % refers to the signal ratio
#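 Concentration-response series (up to 46 uM) were applied to TMD8 dual-reporter cells for 4 h at 37C with doxycycline. Green/red ratio, after filter-overlap correction, defined %Activity; red signal alone was normalised to basal cells and zero luminescence.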
# IL-2 act: activates IL-2 in a cell-based reporter assay. IL-2 activation reporter assay, cell-based qHTS; stimulated with anti-CD3/CD4/CD28 beads; in transgenic mouse T cells. actives 0.065% (n = 360,000). AID 652025. activation, % (series mostly up to about 46 µM); in the data active = activation above about 50%; inconclusive = mostly about 30% to 49%
#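 Readout: EGFP and DsRed signals by fluorescent plate cytometry. Unstimulated transgenic mouse T cells received compound 60 min before antibody-bead stimulation, then incubated 18 h at 37 degrees C.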
# A number is an active result; - = inactive; ? = inconclusive; . = no result given; [ ] = dose if it differs, or a comment. Unless noted, calls come from the whole dose curve; as a rule, active = well fitted curve in the direction sought with a large enough effect; inconclusive = small, poorly fitted or top-dose-only effect, or another doubt; inactive = no such curve, though single readings can be large; an effect the other way counts as inactive or inconclusive.
SMILES,Integrin act MD,Nrf2 ARE act,N370S GC mod,BRCA1 expr up,Chronic BCR inh,IL-2 act
CC(=O)Nc1ccc2nc3ccccc3nc2c1,-,-,-,5.62µM,?,-
CCc1ccc(/C=C2/SC(=S)N(CCC(=O)Nc3cccnc3)C2=O)cc1,-,-,-,-,?,53.6
CCN(c1ccccc1)c1nc(N)nc(C#N)n1,.,.,.,-,.,.
N#CCC(=O)N/N=C/c1ccc(OCc2ccccc2)cc1,-,-,-,7.9µM,-,-
CC(C)Sc1nc(N)nc(-c2cccs2)c1C#N,-,?,-,4µM,-,-
CCn1ccc(C(=O)Nc2ccccc2Cl)n1,-,-,-,3.2µM,-,-
Cc1c(C)n2c(SCC(=O)Nc3cccc4ccccc34)nnc2[nH]c1=O,-,-,-,-,?,-
Cc1ccc(CNC(=O)NC2CCCCC2)cc1,-,-,-,10µM,?,-
CCN1CCN(c2cc(C)c3cc(NC(=O)c4cccc(OC)c4)ccc3n2)CC1,-,-,-,-,-,-
O=c1oc2cc(O)ccc2cc1-c1ccccc1,-,-,?,10µM,?,-
CCCc1noc(-c2cccc([N+](=O)[O-])c2)n1,-,-,-,-,-,-
COc1ccccc1NC(=O)CN(c1cc(C)cc(C)c1)S(=O)(=O)c1c(C)[nH]c(=O)[nH]c1=O,.,-,.,.,.,.
CN(C)c1ccc(/C=C/c2nnnn2-c2ccccc2)cc1,-,-,-,4µM,?,-
CCOC(=O)C1=C(C)N(C)C(=S)NC1c1c(OCC)ccc2ccccc12 (centres undefined),?,-,-,-,-,-
COc1cc2c(cc1OC)C(COc1cc(C)cc(C)c1)N(C(=O)COc1ccccc1)CC2 (centres undefined),.,-,.,-,-,.
CCCCNC(=S)Nc1ccc(OC)nc1,-,-,-,-,-,-
CN[C@@H](CC(C)C)C(=O)N[C@@H]1C(=O)N[C@H](CC(N)=O)C(=O)N[C@@H]2C(=O)N[C@H]3C(=O)N[C@H](C(=O)N[C@H](C(=O)O)c4cc(O)cc(O)c4-c4cc3ccc4O)[C@H](O)c3ccc(c(Cl)c3)Oc3cc2cc(c3O[C@H]2O[C@@H](CO)[C@@H](O)[C@@H](O)[C@@H]2O[C@@H]2C[C@](C)(N)[C@H](O)[C@H](C)O2)Oc2ccc(cc2Cl)[C@@H]1O,.,.,-,.,.,.
O=C(CCS(=O)(=O)c1ccccc1)Nc1ncc([N+](=O)[O-])s1,-,?,-,-,?,-
CCC(=O)Nc1cccc(C(=O)N(Cc2ccccc2)Cc2ccccc2)c1,-,-,7.1µM,-,-,-
O=C(Cc1ccccc1)c1ccc(Cl)cc1,-,-,-,-,?,-
Cc1cc(C)c(O)c(-c2cc(C(=O)Nc3cccnc3)[nH]n2)c1,-,-,-,-,?,-
CC(C)CCNC(=O)C(=O)Nc1ccccc1,-,-,-,8.9µM,?,-
Oc1ccc(Cl)cc1C1C=C(c2ccc3c(c2)OCO3)NC(c2ccc(Cl)cc2)N1 (centres undefined),.,.,.,-,.,.
N#C/C(=C\c1cccs1)C(=O)Nc1ccccn1,-,?,-,10µM,?,-
CC(=O)Nc1ccc(NC(=O)CSc2nccn2Cc2ccccc2)cc1,-,-,-,-,-,-
SMILES,Integrin act MD,Nrf2 ARE act,N370S GC mod,BRCA1 expr up,Chronic BCR inh,IL-2 act
CC1CCN(C(=O)CN2C(=O)C(C)(C)Oc3ccc(C(=O)NC(C)C)cc32)CC1,-,-,-,-,-,-
O/N=C/c1ccccc1OCc1ccc(Cl)cc1,-,-,-,11µM,?,-
Cc1csc(SCC(=O)Nc2nc(-c3ccccc3)cs2)n1,-,-,-,-,?,-
CC(C)C1Cc2[nH]c(=O)c(C(=O)O)cc2CO1 (centres undefined),-,-,-,8.91µM,-,-
Oc1ccc(-c2csc(Nc3ncccn3)n2)c(O)c1,-,-,-,4.5µM,?,-
CCC(C)N(CC(=O)Nc1cccc(C)c1C)C(=O)CCl (centres undefined),-,7.94µM,-,-,?,-
O=C(Nc1cnc2ccccn2c1=O)c1ccc(F)cc1,-,-,-,?,?,-
c1ccc(OCc2nc3ccccc3[nH]2)cc1,-,-,-,?,?,-
Cc1ccc2nc(NCc3ccccc3)c(C=NCc3ccccc3)c(=O)n2c1,-,-,-,13µM,?,-
Cc1nn(C)c(C(=O)N/N=C/c2ccc(Br)cc2)c1Cl,-,-,-,-,-,-
COC(=O)C1=C(C(=O)OC)[C@@H]2N(C)c3ccc(OC)cc3[C@@]23C[C@@H](C(=O)OC)N(C(=O)NC2CCCCC2)C3=N1,-,-,.,-,.,-
CC(C)CCCC(C)CCCC(C)CCCC(C)C(=O)O (centres undefined),.,.,-,.,.,.
c1ccc(CCc2nc(-c3ccccc3)no2)cc1,-,-,-,12.6µM,?,-
c1ccc(-c2noc(-c3cccnc3NCc3ccco3)n2)cc1,.,-,.,-,.,.
Cn1nnnc1Sc1ncnc2scc(-c3cccc4ccccc34)c12,.,7.1µM,.,-,-,-
Nc1ccc(-c2nc3ncccc3o2)c(O)c1,-,?,-,5µM,-,-
COc1ccc(Nc2nc(-c3ccccc3)nc3ccccc23)cc1S(=O)(=O)N1CCOCC1,-,-,14.1µM,-,?,-
CC(=O)Nc1ccc(OCC(O)Cn2c(C(C)C)nc3ccccc32)cc1 (centres undefined),-,-,-,-,?,72
Cc1noc(/C=C/Nc2ccc(F)cc2F)c1[N+](=O)[O-],-,2.8µM,-,-,-,-
COc1cc(C2=N/C(=C\c3ccccc3)C(=O)O2)cc(OC)c1OC,.,.,-,.,.,.
CC(=O)c1ccc(NC(=O)CSc2nccn2CCc2ccccc2)cc1,-,-,?,12.6µM,?,-
N#C/C(=C/c1ccc(N2CCCCC2)o1)C(=O)Nc1ccc2ccccc2c1,-,-,-,-,?,-
O=C(CC(=O)c1ccccn1)c1ccccc1,-,7.9µM,.,?,.,-
COc1ccc(C2Nc3ccccc3C(=O)N2c2cccc3ccccc23)cc1COc1c(C)cccc1C (centres undefined),.,.,.,-,.,.
COc1ccc(C(=O)Nc2ccccc2C(N)=O)cc1,-[7.66 µM],-,-,6.3µM,?,-
SMILES,Integrin act MD,Nrf2 ARE act,N370S GC mod,BRCA1 expr up,Chronic BCR inh,IL-2 act
O/N=C(/C[n+]1csc2ccccc21)c1ccccc1,.,.,.,-,.,.
Cc1ccccc1OCC(=O)Nc1ccc2c(c1)C(=O)c1ccccc1C2=O,-,-,-,5.01µM,-,-
CC(=O)N[C@H]1CSSC[C@@H](C(=O)N2CCC[C@H]2C(=O)N2CCC[C@H]2C(=O)N[C@@H](CCCCN)C(=O)N[C@@H](CC(=O)O)C(N)=O)NC(=O)CNC(=O)[C@H](Cc2c[nH]c3ccccc23)NC(=O)[C@H](CCCNC(=N)N)NC(=O)[C@@H](Cc2ccc3ccccc3c2)NC(=O)[C@H](Cc2cnc[nH]2)NC(=O)[C@H](CCC(=O)O)NC1=O,.,.,-,.,.,.
COc1cccc(/C=N/n2c(-c3n[nH]c4c3CCC4)n[nH]c2=S)c1OC,-,-,-,-,-,-
CSc1ccc(/C=N/NC(=O)c2cccs2)cc1,-,-,-,?,?,-
O=Cc1ccc(OCc2ccc3c(c2)OCO3)cc1,-,-,-,2.8µM,-,-
COC(=O)c1c(-c2ccc(C)cc2)csc1NC(=O)C1CC=CCC1C(=O)O (centres undefined),?,-,-,11µM,?,-
N#CCC(=O)N/N=C\c1ccc(OC/C=C/c2ccccc2)cc1,-,-,-,5µM,?,-
CCN(CC)/[N+]([O-])=N/OCOC(=O)C(C)c1ccc(CC(C)C)cc1 (centres undefined),.,.,.,-,.,.
Nc1ccc(/C=C/c2ccnc3ccccc23)cc1,.,.,.,-,.,.
COc1cc(-c2nnn(CC(=O)N3CCOCC3)n2)cc(OC)c1OC,-,-,-,-,-,-
Cc1nc2nc(SCC(=O)NCCCN3CCCC(C)C3)nn2c(C)c1Cc1ccccc1Cl (centres undefined),-,-,-,-,-,-
NC(=O)c1cc(Cc2ccccc2)sc1NC(=O)c1ccco1,-[7.66 µM],-,-,7.9µM,-,-
